# Screens deposited in PubChem by Buhrlage Lab, Dana-Farber Cancer Institute and Novartis Institutes for BioMedical Research (Cambridge, Mass).
# In the library only some 11% were active in any assay of this set; here they are far more common.
# USP28 block: blocks human USP28 ubiquitin-rhodamine cleavage | AID 1645857 | inhibition, % at 25 µM | purified USP28, Ub-rhodamine cleavage fluorescence, 30 min | 47,000 tested, 3% active | Q96RU2
# USP17 inh: blocks human USP17 ubiquitin-rhodamine cleavage; AID 1645855; purified USP17, Ub-rhodamine cleavage fluorescence, 3 h; 47,000 tested, 6.5% active; A8MUK1; inhibition, % at 50 µM
# USP30 block: human USP30 deubiquitinase inhibition; purified USP30, Ub-rhodamine cleavage fluorescence; 47,000 tested, 5.3% active; inhibition, % at 25 µM; AID 1645860
# Target sequence (Q70CQ3 whole entry, looked up): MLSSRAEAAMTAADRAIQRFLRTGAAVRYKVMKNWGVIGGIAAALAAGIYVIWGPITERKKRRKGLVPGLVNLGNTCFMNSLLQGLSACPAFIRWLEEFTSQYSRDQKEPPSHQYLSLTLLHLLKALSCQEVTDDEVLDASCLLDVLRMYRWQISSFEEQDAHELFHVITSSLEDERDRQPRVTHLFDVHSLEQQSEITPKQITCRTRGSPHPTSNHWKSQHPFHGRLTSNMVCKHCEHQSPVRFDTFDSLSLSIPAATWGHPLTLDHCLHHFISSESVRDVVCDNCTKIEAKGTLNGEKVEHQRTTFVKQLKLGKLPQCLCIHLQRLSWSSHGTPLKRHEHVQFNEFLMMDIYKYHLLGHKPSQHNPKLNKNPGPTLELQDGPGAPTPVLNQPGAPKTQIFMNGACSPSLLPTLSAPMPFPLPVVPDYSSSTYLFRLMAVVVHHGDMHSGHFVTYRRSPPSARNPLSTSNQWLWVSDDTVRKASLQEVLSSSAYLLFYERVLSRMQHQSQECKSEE
# Hits are given with their value; - = inactive; . = no result given. No stated cut-off is given here; in the data, active means inhibition above about 30%; inactive means the rest.
SMILES,USP28 block,USP17 inh,USP30 block
CCC(NS(=O)(=O)c1ccc(S(=O)(=O)N2CCOCC2)cc1)C12CC3CC(CC(C3)C1)C2 (stereo unspecified),-,-,33
CCOc1ccc2nc(SCc3cn4cc(Cl)ccc4n3)[nH]c2c1,41,-,-
CCc1ccccc1N1CC(c2nnc(NC(=O)Cc3ccc(C)cc3)s2)CC1=O (stereo unspecified),-,37,-
Cc1nc(-c2ccc(NC(=O)N3CCN(c4ccccn4)CC3)cc2)no1,62,-,-
Cn1c(=O)n(CC(=O)Nc2ccc(F)c(Cl)c2)c(=O)c2ccccc21,-,-,-
O=C(Nc1ccc2[nH]ccc2c1)C1CCN(S(=O)(=O)c2ccccc2)CC1,-,-,45
COCc1nn(C)c2c1CN(C(=O)c1ccc3c(c1)OCO3)CC2,-,-,-
CCN1CC2(CCN(Cc3ccccc3F)CC2)COc2ccccc2S1(=O)=O,-,-,-
O=C(CSc1ccc2nnc(-c3cccc(F)c3)n2n1)N1CCCc2ccccc21,44,63,73
O=C(Cc1ccccc1O)N1CCc2nc3ccccc3c(=O)n2CC1,-,-,-
O=S(=O)(c1ccccc1)c1cnc2ccccc2c1N1CCCCC1,-,-,31
O=C1CC(C(=O)Nc2ccc(F)cc2)c2c(nc(N3CCCCC3)[nH]c2=O)N1 (stereo unspecified),.,-,.
COc1ccc(C2Nc3ccccc3C(=O)N2c2ccc3c(c2)OCO3)cc1O (stereo unspecified),-,45,-
O=C(c1cc(-c2cccnc2)n[nH]1)N1CCCC(c2ccnc(=O)[nH]2)C1 (stereo unspecified),-,-,-
CNC(=O)CN(C(=O)C1CCC1)[C@@H]1C[C@@H]2CO[C@H](c3ccccc3)C[C@@H]2C1,-,-,-
O=C(Nc1cnn(-c2ncncc2N2CCCCC2)c1)C1CC1,-,-,-
c1ccc2c(-c3nnc(C4CC4)o3)nnc(NCCCN3CCCC3)c2c1,-,40,-
CCCN1CCN(C(=O)CN2C(=O)C3CCCN3C(=O)c3cc(F)ccc32)CC1 (stereo unspecified),-,-,-
O=C(Nc1ccc(S(=O)(=O)N2CCCCC2)cc1)c1ccccn1,.,75,.
CC(CCc1ccccc1)NC(=O)Cn1cccc1C(=O)c1ccccc1 (stereo unspecified),38,-,-
Cc1cnc2c(c1SCc1ccc(C(F)(F)F)cc1)c(=O)n(C)c(=O)n2C,-,-,-
COC(=O)c1ccc2c(=O)n(CCCCCC(=O)NCCc3ccccc3Cl)c(=O)[nH]c2c1,-,-,-
CC(=O)N[C@H]1CCO[C@@H](c2cccc(NC(=O)c3ccc4ncccc4c3)c2)C1,-,-,-
Cc1ccc(S(=O)(=O)Nc2ccccc2CCc2nc3ccccc3[nH]2)cc1,-,-,-
Cn1cnnc1Sc1ncnc(N)c1[N+](=O)[O-],-,-,33.5
SMILES,USP28 block,USP17 inh,USP30 block
C[C@H](NC(=O)c1ccc(Cl)cc1Cl)C(=O)NCc1ccco1,-,-,-
O=C1CC(c2ccc(Cl)cc2)n2nc(NC(=O)C3CC3)nc2N1 (stereo unspecified),-,-,-
O=C(NCCOc1ccccc1)C1CCCN1S(=O)(=O)c1ccccc1 (stereo unspecified),-,-,-
CCC(=O)Nc1nc2ccc(NC(=O)Cc3ccc(OC)c(OC)c3)cc2s1,-,36,-
CCOc1cc(CNC(=O)c2cc(-c3cccnc3)nc3ccccc23)ccc1OC,-,-,-
CCc1nc(-c2cccc(NC(=O)C3CC(=O)N(c4ccc(C)c(C)c4)C3)c2)no1 (stereo unspecified),-,60,60
CC1CCC(C(=O)NC(C(=O)OCC(=O)c2ccc(Cl)cc2)C(C)C)CC1 (stereo unspecified),-,-,-
Cc1cc(-c2noc(Cc3ccccc3)n2)c2ccccc2n1,-,.,-
COc1cccc2cc(C(=O)N3CC(c4nc(-c5ncccn5)no4)C3)oc12,-,-,-
CN(C)C(=O)c1ccc(OC2CCN(C(=O)c3ccc(F)cc3)CC2)nc1,-,-,-
N#Cc1ccccc1NC1c2ccccc2C(=O)N1Cc1ccccc1Cl (stereo unspecified),-,-,-
CC(C)Cc1cnc2c(c1SCC(=O)N1CCCCC1)c(=O)n(C)c(=O)n2C,-,.,-
COC1/C=C/C2(C)OC2C/C=C/C=C(\C)C(=O)C(C)/C=C(\C)C(=O)OC(/C=C/C2OC2C)C(C)C(O)C1 (stereo unspecified),-,-,-
COc1ccc(N2CCN(CC(O)COCc3ccc(Cl)cc3)CC2)cc1 (stereo unspecified),-,.,-
CC(C)c1nnc(-c2cnc3onc(C4CC4)c3c2)o1,-,-,-
CCc1cc2cc3c(cc2nc1SCC(=O)Nc1cccc(C(C)=O)c1)OCO3,-,63,-
O=C(O)c1c(CNCCc2c[nH]c3ccccc23)c2ccccc2n1Cc1ccccc1F,-,-,-
O=S(=O)(C1CC1)N1CCCC(c2cc(-c3ccc(F)cc3)n[nH]2)C1 (stereo unspecified),-,-,-
O=C(CN1CCCC1c1ccc2c(c1)OCCCO2)N1CCNC1=O (stereo unspecified),-,-,-
COc1cccc(NC(=O)c2cc(-c3ccccn3)nc3ccccc23)c1,-,-,-
CCN1CCN(C(=O)CCCN(c2ccccc2)S(C)(=O)=O)CC1,-,62.1,35.0
CC(C)c1ccc(NC(=O)C2CCCN(C(=O)c3cc(-c4ccccn4)n[nH]3)C2)cc1 (stereo unspecified),-,-,-
COc1ccc(S(=O)(=O)c2ccc(NC(=O)c3cccc(Cl)c3)cc2C#N)cc1,-,33,-
Cc1ccccc1N(CC(=O)N1CCN(c2ncccn2)CC1)S(C)(=O)=O,-,-,-
Cc1cc2ncc(-c3ccsc3)c(N)n2n1,-,-,-
SMILES,USP28 block,USP17 inh,USP30 block
Cc1ccc(S(=O)(=O)Nc2ccccc2SCCS(=O)(=O)c2ccc(Cl)cc2)cc1,-,-,50.6
CCN1CCN(c2oc(-c3ccc(COc4ccccc4)o3)nc2C#N)CC1,-,-,-
CC(=O)Nc1ccc(NC(=O)Nc2ccc(F)cc2)cc1,-,34,30
O=C(CSc1ccc2nnc(CCNS(=O)(=O)c3ccccc3)n2n1)N1CCCc2ccccc21,-,-,-
Cc1onc(-c2ccncc2)c1C(=O)NCCN(C)C1CCCCC1,-,-,-
Cc1cc(C)cc(C(=O)N2CCC(Oc3ccc(C(=O)N(C)C)cn3)CC2)c1,44,-,-
COc1cc(S(=O)(=O)N2CCC(c3nc4c(nnn4Cc4cccc(F)c4)c(=O)[nH]3)CC2)ccc1-n1cnnn1,-,-,-
COc1ccc(OC)c(NC(=O)Cn2c(=O)n(CC3CCC(C(=O)NCCc4ccccc4)CC3)c(=O)c3ccccc32)c1 (stereo unspecified),-,39,36
COc1ccc(Nc2cc(C(=O)NCCCN3CCCC3=O)c3ccccc3n2)c(OC)c1,-,-,-
O=C(NCCN1CCc2ccccc2C1)Nc1ccc(C(F)(F)F)cc1,46,-,-
COc1ccc(Cl)cc1C(=O)NNC(=O)c1cc(-c2ccccc2)n[nH]1,-,-,-
COc1ccccc1C(=O)N(Cc1ccccc1)C(C)(C)c1ccccc1,-,-,36
O=C(O)c1ccc(C(=O)Nc2cccc(SCC(=O)N3CCc4ccccc43)c2)c(C(=O)O)c1,-,-,-
COc1ccc(C(=O)CSc2nc(-c3ccco3)nc3c2c(=O)n(C)c(=O)n3C)cc1,-,-,-
O=S(=O)(Cc1ccc(F)cc1)c1c[nH]c2ccccc12,-,-,-
Cc1cc(C)c2sc(N(CCN(C)C)C(=O)CS(=O)(=O)c3ccccc3)nc2c1,-,-,-
c1cc(N2CCCCCC2)ncc1-c1noc(CN2CCC3(CC2)OCCO3)n1,-,-,-
COc1cc(C2c3c(oc4ccccc4c3=O)C(=O)N2c2cc(C)on2)ccc1OCc1ccc(C)cc1 (stereo unspecified),-,-,-
